These results are taken from PubChem BioAssay (Tox21).

Each structure is given as a SMILES string. Values without a mark were called inactive. Results filed as inconclusive are left out. Active and inactive are the calls of the source. Unless noted, calls come from the whole dose curve; as a rule, active = well fitted curve in the direction sought with a large enough effect in the repeat runs; inconclusive = weak or mixed curves; inactive = no such curve, though single readings can be large; an effect the other way counts as inactive or inconclusive.

A short description of test [1]: qHTS RealTime-Glo MT Cell Viability Assay in HEK293 cells - 8 hour (AID 1224887). Note: top concentration of the series differs between compounds; nearly all actives have a fitted effect of over 50% in size. The essentials: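 HEK293 + NanoLuc + prosubstrate, 600 cells/well; 5 h, 37 C/5% CO2; compound 23 nL in DMSO by pintool; 37 C; luminescence read at 0, 8, 16, 24, 32 and 40 h time points.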
On the technique in general: qHTS replaces the single test concentration by a dilution series.

Test [2] in a line: A CellTox Green Cytotoxicity Assay to monitor cytotoxicity in HEK293 cells - 16 hour (AID 1224888). Note: nearly all actives have a fitted effect of over 35% in size. A digest of the protocol: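 Tox21 screen in HEK293: membrane-impermeant cyanine dye fluoresces on binding dead-cell DNA; compound pinned 5 h post-seeding, plates held at 37 C, signal read repeatedly through 40 h.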
A short description of test [3]: qHTS RealTime-Glo MT Cell Viability Assay in HepG2 cells - 0 hour (AID 1224889). Note: nearly all actives have a fitted effect of over 50% in size. The essentials: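 Compound treatment began 5 h after plating HepG2 cells (600/well) with NanoLuc luciferase and prosubstrate. Plates stayed at 37 C for 40 h; luminescence was captured at six time points, 0 h through 40 h.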
The nature of test [4]: A CellTox Green Cytotoxicity Assay to monitor cytotoxicity in HepG2 cells - 8 hour (AID 1224890). Note: nearly all actives have a fitted effect of over 45% in size. The essentials: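 Measurements at 0, 8, 16, 24, 32 and 40 h of treatment captured CellTox Green fluorescence in HepG2 cells that had been co-plated with reagent and preincubated 5 h at 37 C/5% CO2.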
Test [5] in a line: qHTS assay to identify small molecule antagonists of the estrogen receptor alpha (ER-alpha) signaling pathway using the BG1 cell line in the presence of 0.1 nM 17-beta-estradiol - cell viability counter screen (AID 1259241). Note: nearly all actives have a fitted effect of over 40% in size. A digest of the protocol: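 Cells were plated and left 24 hr, compounds in DMSO were pinned in, 17beta-estradiol was added to 0.1 nM final, and after 22 hr CellTiter-Fluor reagent was added for 30 min before fluorescence was read.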

Test [6] in a line: qHTS assay to identify small molecule antagonists of the androgen receptor (AR) signaling pathway using the MDA cell line in the presence of 0.5 nM R1881 - cell viability counter screen (AID 1259242). Note: nearly all actives have a fitted effect of over 45% in size. A digest of the protocol:
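Concentration-response screen of compounds for toxicity in MDA-kb2 reporter cells: 16 hr at 37C with 0.5 nM R1881, endpoint live-cell protease fluorescence measured in the reporter wells.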

Test [7] has as its target Androgen receptor (Homo sapiens) (UniProt P10275). Briefly: qHTS assay to identify small molecule antagonists of the androgen receptor (AR) signaling pathway using the MDA cell line in the presence of 0.5 nM R1881 (AID 1259243). Note: nearly all actives have a fitted effect of over 50% in size. Note: potency is the fitted concentration of half-maximal effect. A digest of the protocol:
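With R1881 held at 0.5 nM (final), compound effects on MMTV-luciferase expression in MDA-kb2 cells were scored by luminescence after a 16 hr, 37C incubation.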

Test [8] has as its target Estrogen receptor (Homo sapiens) (UniProt P03372). Briefly: qHTS assay to identify small molecule antagonists of the estrogen receptor alpha (ER-alpha) signaling pathway using the BG1 cell line in the presence of 0.1 nM 17-beta-estradiol (AID 1259244). Note: nearly all actives have a fitted effect of over 50% in size. A digest of the protocol:
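Compounds were tested against 0.1 nM (final) 17beta-estradiol in VM7Luc4E2 cells, which express full-length ER-alpha and an ERE-luciferase reporter; luminescence was recorded following 22 h exposure.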

The nature of test [9]: qHTS assay to identify small molecule HDAC inhibitors (AID 1259364).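 Note: wild-type HCT-116 cells with endogenous class I/II HDAC activity; top concentration of the series differs between compounds; nearly all actives have a fitted effect of over 45% in size.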 The essentials:
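Screening used wild-type human colon HCT-116 cells incubated overnight, dosed with compounds for 2 hours, and assayed with a homogeneous luminogenic HDAC I/II reagent for 30 minutes at room temperature.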

Test [10] in a line: qHTS assay to identify small molecule agonists of the sonic hedgehog signaling (Shh) pathway - cell viability counter screen (AID 1259366). Note: nearly all actives have a fitted effect of over 50% in size. The essentials: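 Cells are plated at 2,000 per well and left 4hr at 37C, 5% CO2 before compound addition. After 23hr of treatment, CellTiter-Fluor reagent is added for 1hr at 37C and fluorescence is measured.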
Test [11] can be described thus: qHTS assay to identify small molecule antagonists of the sonic hedgehog signaling (Shh) pathway - cell viability counter screen (AID 1259367). Note: nearly all actives have a fitted effect of over 55% in size. A digest of the protocol: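 Tox21 library chemicals were tested on a Gli1-Luc NIH/3T3 clone (2,000 cells/well) stimulated by conditioned medium; viability was quantified as fluorescence from CellTiter-Fluor reagent added at 23 hr.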

Test [12] can be described thus: qHTS assay to identify small molecule agonists of the sonic hedgehog signaling (Shh) pathway (AID 1259368; calls by dose curve;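 note: NIH/3T3-derived 3T3Gli1-Luc cells carrying a stable Gli1-driven firefly luciferase reporter; series mostly up to about 92 µM; nearly all actives have a fitted effect of over 15% in size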). A digest of the protocol:
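Hedgehog pathway agonism scored by increased firefly luciferase luminescence in 3T3Gli1-Luc cells treated 24 hr at 37 C; detection used a 30 min room-temperature reagent incubation.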

For test [13], the target named is Estrogen receptor beta (Homo sapiens) (UniProt Q92731). Briefly: qHTS assay to identify small molecule antagonists of the estrogen receptor beta (ER-beta) signaling pathway (AID 1259378; active = well fitted inhibition curve with a large enough effect in the signal ratio in the repeat runs, not every such curve was filed as active; the % refers to the signal ratio; note: potency is the fitted concentration of half-maximal effect). The essentials: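 ER-beta-UAS-bla HEK293T cells in 2% charcoal-stripped FBS medium treated with compound plus 1nM final 17-beta-estradiol for 16 hr at 37C. Beta-lactamase reporter read by FRET substrate fluorescence after 2 hours at room temperature.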
Sequence of Estrogen receptor beta (Homo sapiens) (Q92731 whole entry, looked up, the tested form may be a part): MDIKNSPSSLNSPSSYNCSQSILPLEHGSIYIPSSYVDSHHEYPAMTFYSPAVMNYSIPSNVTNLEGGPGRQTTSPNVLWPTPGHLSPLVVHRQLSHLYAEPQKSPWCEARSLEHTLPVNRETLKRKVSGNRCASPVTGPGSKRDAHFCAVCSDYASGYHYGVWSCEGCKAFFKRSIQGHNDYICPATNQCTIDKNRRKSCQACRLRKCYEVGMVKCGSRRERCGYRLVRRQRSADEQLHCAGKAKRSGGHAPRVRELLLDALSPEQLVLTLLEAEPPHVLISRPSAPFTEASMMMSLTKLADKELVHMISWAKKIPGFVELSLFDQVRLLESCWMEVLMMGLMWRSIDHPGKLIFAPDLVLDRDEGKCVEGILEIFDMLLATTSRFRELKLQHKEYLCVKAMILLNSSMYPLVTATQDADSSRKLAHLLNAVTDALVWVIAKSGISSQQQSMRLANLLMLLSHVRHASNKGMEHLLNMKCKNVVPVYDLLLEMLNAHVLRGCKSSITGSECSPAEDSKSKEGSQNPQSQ

Test [14] can be described thus: qHTS assay to identify small molecule agonists of the androgen receptor (AR) signaling pathway in the presence of an antagonist - cell viability counter screen (AID 1259379).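 Note: MDA-kb2 human breast cancer cells carrying an MMTV luciferase reporter; series mostly up to about 92 µM; nearly all actives have a fitted effect of over 25% in size.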 The essentials: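 MDA-kb2 viability measured by CellTiter-Fluor fluorescence in the same wells as the luciferase signal; nilutamide 3.0uM final; 15-point compound titration; 16 hr at 37C.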

Test [15] can be described thus: qHTS assay to identify small molecule agonists of the estrogen receptor beta (ER-beta) signaling pathway - cell viability counter screen (AID 1259380). Note: nearly all actives have a fitted effect of over 30% in size. The essentials: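 Measured: luminescence from CellTiter-Glo after 30 min at room temperature, added to wells already read for the LiveBLAzer FRET reporter (2 hr substrate); ER-beta-UAS-bla HEK293T cells had 16 hr compound treatment at 37C, 5% CO2.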

For test [16], the target named is Androgen receptor (Homo sapiens) (UniProt P10275). Briefly: qHTS assay to identify small molecule agonists of the androgen receptor (AR) signaling pathway in the presence of an antagonist (AID 1259381; calls by dose curve; note: nearly all actives have a fitted effect of over 15% in size). The essentials: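 Luminescent ONE-Glo read, 30min at room temperature, follows 16hr compound exposure (15 concentrations) of MDA-kb2 cells at 37C, 0% CO2, with nilutamide added at 3.0uM final.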
Sequence of Androgen receptor (Homo sapiens) (P10275 whole entry, looked up): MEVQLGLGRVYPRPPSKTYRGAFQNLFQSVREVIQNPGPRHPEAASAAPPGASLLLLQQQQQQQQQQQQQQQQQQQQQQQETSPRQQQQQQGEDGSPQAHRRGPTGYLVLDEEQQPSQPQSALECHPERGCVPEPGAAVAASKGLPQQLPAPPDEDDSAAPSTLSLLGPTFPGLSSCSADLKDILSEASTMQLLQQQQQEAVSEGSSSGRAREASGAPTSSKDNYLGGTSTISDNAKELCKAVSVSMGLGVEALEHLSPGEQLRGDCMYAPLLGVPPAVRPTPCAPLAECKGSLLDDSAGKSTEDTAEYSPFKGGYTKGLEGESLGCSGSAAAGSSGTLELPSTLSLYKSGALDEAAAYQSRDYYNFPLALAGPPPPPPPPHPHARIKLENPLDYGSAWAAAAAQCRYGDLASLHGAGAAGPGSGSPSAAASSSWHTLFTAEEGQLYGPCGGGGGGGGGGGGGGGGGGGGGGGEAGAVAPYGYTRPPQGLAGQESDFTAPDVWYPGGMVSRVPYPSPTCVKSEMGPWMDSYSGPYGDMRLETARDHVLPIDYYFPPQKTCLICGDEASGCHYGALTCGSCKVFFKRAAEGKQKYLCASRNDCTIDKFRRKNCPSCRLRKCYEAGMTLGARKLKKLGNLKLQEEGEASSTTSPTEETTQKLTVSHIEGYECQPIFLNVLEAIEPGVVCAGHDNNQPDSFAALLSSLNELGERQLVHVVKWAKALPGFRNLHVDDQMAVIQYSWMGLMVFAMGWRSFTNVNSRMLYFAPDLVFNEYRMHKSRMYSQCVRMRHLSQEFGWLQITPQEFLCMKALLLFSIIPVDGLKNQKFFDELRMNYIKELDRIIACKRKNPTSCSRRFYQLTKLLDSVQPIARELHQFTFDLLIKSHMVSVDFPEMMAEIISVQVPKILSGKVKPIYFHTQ

Test [17] can be described thus: qHTS assay to identify small molecule antagonists of the sonic hedgehog signaling (Shh) pathway (AID 1259369; calls by dose curve; note: nearly all actives have a fitted effect of over 45% in size). A digest of the protocol: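 NIH/3T3 stable Gli1-Luc clone, 2,000 cells/well, 4hr settle; cpd + conditioned medium 24hr; Luc reagent 30min RT; luminescence.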
The nature of test [18]: qHTS assay to identify small molecule HDAC inhibitors - cell viability counter screen (AID 1259365). The essentials: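 Counter screen in wild-type HCT-116 cells: compounds dissolved in DMSO are pin-transferred onto overnight-plated cells and left 2hr at 37C. ATP-based CellTiter-Glo luminescence then measures viable cells.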
For test [19], the target named is Estrogen receptor beta (Homo sapiens) (UniProt Q92731). Briefly: qHTS assay to identify small molecule agonists of the estrogen receptor beta (ER-beta) signaling pathway (AID 1259377; active = well fitted activation curve with a large enough effect in the signal ratio in the repeat runs, not every such curve was filed as active; the % refers to the signal ratio). The essentials:
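Agonist mode cell assay in GripTite HEK293T cells expressing an ER-beta fusion that drives beta-lactamase from an Upstream Activator Sequence; 16 hr compound exposure at 37C, then 2 h LiveBLAzer B/G FRET substrate at room temperature, fluorescence read-out.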
% is set by controls: 0 for no effect and ±100 for the full control effect.

Sequence of Estrogen receptor (Homo sapiens) (P03372 whole entry, looked up): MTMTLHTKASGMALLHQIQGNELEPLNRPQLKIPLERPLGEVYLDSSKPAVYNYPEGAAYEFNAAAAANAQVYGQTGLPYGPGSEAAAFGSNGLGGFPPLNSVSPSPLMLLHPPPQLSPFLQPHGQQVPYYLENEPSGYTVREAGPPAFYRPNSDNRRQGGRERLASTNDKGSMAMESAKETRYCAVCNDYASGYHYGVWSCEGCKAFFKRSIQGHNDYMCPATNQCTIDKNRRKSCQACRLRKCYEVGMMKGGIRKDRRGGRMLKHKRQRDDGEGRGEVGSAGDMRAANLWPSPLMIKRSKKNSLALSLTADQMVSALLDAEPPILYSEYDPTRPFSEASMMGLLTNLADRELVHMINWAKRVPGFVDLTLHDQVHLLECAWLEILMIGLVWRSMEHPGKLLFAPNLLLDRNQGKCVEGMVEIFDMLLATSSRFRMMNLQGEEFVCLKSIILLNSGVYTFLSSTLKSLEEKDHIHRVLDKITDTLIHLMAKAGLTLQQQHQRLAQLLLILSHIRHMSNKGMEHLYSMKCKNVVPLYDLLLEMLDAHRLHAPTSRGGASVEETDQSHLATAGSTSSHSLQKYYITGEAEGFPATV

For `Oc1ccc2c(c1)CCC2`, the Potency entry in test [1], in [2], in test [3], in [4], in test [5] and in test [6] was “inactive” throughout. In addition, the Potency entry in test [7], in [8], in [9], in [10], in test [11] and in test [12] was “inactive” in each case. Also, the Potency result in [13], in test [14], in [15] and in [16] was “inactive” in each case.
For the molecule `Cc1cccc2c1ccc1ccccc12`, the Potency entry in test [1], in test [2], in test [3], in test [4], in [5] and in test [6] was “inactive” throughout. For the same molecule, the Potency entry in [9], in [10], in test [11], in [12], in test [17] and in [13] was “inactive” throughout. The Potency result in [14], in test [15] and in [16] was “inactive” each time. The Potency in test [7] is 15.4 µM (active).
`O=C(O)CN(CCCN(CC(=O)O)CC(=O)O)CC(=O)O`: the activity change, negative = cytotoxicity in test [1] was -4.97% [at 15.8 µM]; in test [3], -28.3% [at 15.8 µM]; in test [5] it was 0.536% [at 19 µM]; in test [18] it was -1.94% [at 19 µM]; in [14], -2.17% [at 19 µM]; in test [15], -20.5% [at 19 µM]. Besides, the activity change is 0.612% [at 15.8 µM, hits give high values] in test [2] and -1.26% [at 18.9 µM, hits give high values] in test [12]. Moreover, the cytotoxicity increase in test [4] is -1.45% [at 15.8 µM]. In addition, the figures for the viability change, negative = cytotoxic in [6], in [10] and in [11] were 0.128% [at 19 µM], -10.7% [at 19 µM] and -4.5% [at 19 µM], respectively. For the same molecule, in test [7], the activity, negative = inhibition is 1.14% [at 19 µM]. Further, the activity change, negative = inhibition in test [9] is 1.25% [at 19 µM]. For the same molecule, the activation in test [19] is -3.28% [at 19 µM]; in test [16], 1.23% [at 19 µM]. Moreover, the Potency in [13] is 2.31 µM (active).
On to `CCc1cccc(CC)c1`, for which the Potency result in [1], in [2], in test [3], in [4], in test [5] and in test [6] was “inactive” throughout. For the same molecule, the Potency entry in test [7], in test [8], in test [9], in [18], in test [10] and in test [11] was “inactive” in each case. For the same molecule, the Potency result in [12], in test [17], in [13], in test [14] and in test [16] was “inactive” throughout. Further, the outcome in [19] was inactive.
As for `CC(CC(C)(C)C)CC(C)(C)CC(C)(C)C` (configuration not stated), the Potency result in test [1], in [2], in test [3], in [4], in test [5] and in [6] was “inactive” in each case. In addition, the Potency result in test [7], in test [9], in test [18], in test [10], in [11] and in test [12] was “inactive” throughout. Further, the Potency entry in test [17], in test [13], in test [14], in test [15] and in test [16] was “inactive” each time. For the same molecule, the molecule was classed as inactive in test [19].
`SC1CCCCC1`: the Potency result in test [1], in test [2], in [3], in test [4], in test [5] and in test [6] was “inactive” in each case. Moreover, the Potency entry in test [9], in [10], in test [11], in test [12], in test [17] and in test [13] was “inactive” each time. Moreover, in test [14], the Potency result was “inactive”. The molecule was called inactive in test [19].
Turning to `CCc1cccc(C)c1N(C(=O)CS(=O)(=O)O)C(C)COC` (configuration not stated), the Potency result in test [1], in test [2], in test [3], in test [4], in test [6] and in test [7] was “inactive” each time. Further, the Potency result in test [8], in test [9], in test [18], in test [10], in test [11] and in [12] was “inactive” throughout. In addition, the Potency result in test [17], in test [13], in test [14], in test [15] and in test [16] was “inactive” in each case. For the same molecule, the call in test [19] was inactive.
